# Reference: PubChem BioAssay (NCI)
# Values joined by “and” are separate entries in the source; they are usually repeats but may differ in a detail not shown here. Equal values may be shown once. The panel holds about 83,000 compounds, 20% with a hit somewhere; the sample as a whole holds those more often.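 Assay: single dose, 48 h. Readout: percent growth (0 = no net growth; negative = cell death). Active: <10.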 Active and inactive are the calls of the source.
# System: HL-60(TB) leukemia
# Assay: NCI-60 one-dose screen, 48 h (100 = growth as untreated, 0 = no growth, -100 = all killed)
# Conditions: 10 µM unless noted
# Procedure: Growth inhibition of the HL-60(TB) human tumor cell line is measured as a screen for anti-cancer activity. Cells are grown in 96 well plates and exposed to the test compound for 48 hours. Compounds are tested at a single concentration, which is 10^-5 M for most compounds. The reported endpoint is percent growth (GI% or GIPRCNT), where numbers from 0 - 100% represent growth inhibition, and numbers from -100% - 0 represent cell death. For example, a value of 40 represents 60% growth inhibition. A value of 0 means no net growth occurred over the course of the experiment. A value of -40 indicates 40% of cells at the beginning of the experiment died by the end of the experiment. A value of -100 means all cells are dead at the end of the experiment.
# NCI-60 Human Tumor Cell Lines Screen was performed using the standard one-dose NCI protocol, which is described in more detail at https://dtp.cancer.gov/discovery_development/nci-60/default.htm.
# Compounds with GIPRCNT values below 10 were considered active. Activity score was based on GIPRCNT using the following formula: […]
# Score is 0 for GIPRCNT values of 100 or above, 50 for GIPRCNT values of 0, and 100 for GIPRCNT values of -100.
row,Structure (SMILES),growth
1,Nc1cc2ccccc2c(=O)n1NC(=O)c1ccc(Br)cc1,99.4% (inactive)
2,O=C(CSc1nc2sc3c(c2c(=O)n1-c1ccc(Cl)cc1)CCCC3)N/N=C/C=C/c1ccccc1,64.5% (inactive)
3,O=C1Nc2cc(-c3ccc(NS(=O)(=O)c4ccc([N+](=O)[O-])cc4)cc3)ccc2/C1=C/c1ccc[nH]1,13.7% (inactive)
4,COc1ccc2[nH]c(=O)c(CSc3nccc(-c4ccc(Cl)cc4)n3)cc2c1,29.3% (inactive)
5,CC(=O)Nc1cccc(-n2c(COc3ccc(I)cc3)nc3ccccc32)c1,116% (inactive) and 92.8% (inactive)
6,S=C(Nc1ccc(OCc2nc3ccccc3[nH]2)cc1)NC1CCCCC1,103% (inactive)
7,CC(=O)Nc1cccc(Nc2nc(N[C@H]3CCCc4ccccc43)c3ccccc3n2)c1,90.6% (inactive)
8,O=C(Nc1ccc(-c2ccc3c(c2)NC(=O)/C3=C\c2ccc[nH]2)cc1)Nc1ccc(Cl)c(Cl)c1,51.8% (inactive)
9,Cc1cc2nc3c4ccccc4n(CC4=NCCN4)c3nc2cc1C,-55.6% (active)
10,O=S(=O)(Nc1ncccn1)c1ccc(-n2c(-c3ccc(Br)cc3)nc(-c3ccccc3)c2-c2ccccc2)cc1,41.2% (inactive)
11,COc1ccccc1NC(=O)c1ccc(NC(=O)CCl)s1,-53.8% (active)
12,CCOC(=O)/C(F)=C/C1CC1C1CCN(C(=O)OC(C)(C)C)CC1 (stereo not given),102% (inactive)
13,O=C1NC(=O)/C(=C/c2ccccc2OCc2cc3ccccc3nc2Cl)S1,99% (inactive)
14,O=C1Nc2ccccc2/C1=C\c1ccc(OCC(=O)c2ccc(Br)cc2)cc1,40.4% (inactive)
15,COc1c2c(cc3c1C(CCc1ccccc1)N(C)CC3)OCO2 (stereo not given),-28.3% (active)
16,COc1ccc(CN2[C@@H](C(=O)NCc3ccc(C(=O)NO)cc3)Cc3c([nH]c4ccccc34)[C@@H]2C2CC2)cc1,-8.06% (active)
17,c1n[nH]cc1-c1nc2ccc3[nH]ncc3c2c2c1CC1(CCOCC1)CC2,26.5% (inactive)
18,COc1ccc2c(c1)c(-c1cc(N)n3nc(-c4cn(C)c5ccccc45)cc3n1)cn2C,-33.1% (active)
19,COc1ccc(OC)c(/C=N/NC(=O)c2ccc3nc(-c4ccc(Cl)cc4)[nH]c3c2)c1,87.1% (inactive)
20,COc1csc(/C=N/NC(=O)c2[nH]c3ccc(Br)cc3c2-c2ccccc2)c1,-42.8% (active)

row,Structure (SMILES),growth
1,Cc1cc(C)cc(NC(=O)Cn2cc(COn3nnc4ccccc43)nn2)c1,92.6% (inactive)
2,CCN1CCN(Cc2ccc(C(=O)Nc3cccc(Nc4ccc5c(OC)cccc5n4)c3)cc2C(F)(F)F)CC1,-57.1% (active)
3,C[C@H]1[C@@H](Oc2ccc(-c3cn(-c4ccnc5cc(Cl)ccc45)nn3)cc2)O[C@@H]2OC3(C)CC[C@H]4[C@H](C)CC[C@@H]1[C@@]24OO3,6.05% (active)
4,Clc1ccc(CNc2nc(SCCN3CCOCC3)nc3c2cnn3CC(Cl)c2ccc(Br)cc2)cc1 (stereo not given),-9.78% (active)
5,O=C(Nc1ccc(I)cc1)Nc1nc2ccc([N+](=O)[O-])cc2s1,-37.3% (active)
6,Cc1ccc(-c2nc(Nc3ccc(S(N)(=O)=O)cc3)c3ccccc3n2)cc1,24.9% (inactive)
7,CN(C)CCc1cn(C2CCC2)c2cccc(O)c12,12.5% (inactive)
8,COc1cc2c(c(OC)c1OC)C(=O)CC(c1cccc(NC(=O)c3cccc([N+](=O)[O-])c3)c1)O2 (stereo not given),26.1% (inactive)
9,Cc1ccc2c(c1)/C(=C/C(=O)c1cc3ccccc3oc1=O)C(=O)N2,53% (inactive)
10,CCC(C)(C)c1ccc(OCCCCCCN2CCN(c3ccncc3)CC2)cc1,-62.2% (active)
11,COc1cc(/C=N/NC(=O)c2ccc(OCc3nc4ccc(C)cc4[nH]3)cc2)cc(OC)c1OC,33.5% (inactive)
12,CC(C)c1ccc(C(=O)Nc2sc3c(c2C(N)=O)CCC(=O)C3=O)cc1,96.9% (inactive)
13,CC12OOC(C)(OO1)C2CCC(=O)NCCCNc1ccnc2cc(Cl)ccc12 (stereo not given),96.6% (inactive)
14,COc1ccc2[nH]c(=O)cc(-n3ncc(C(=O)/C=C/c4cc(OC)c(OC)c(OC)c4)c3C)c2c1,-33.4% (active)
15,COc1ccc2[nH]cc(-c3cc(N)n4nc(-c5c[nH]c6ccccc56)cc4n3)c2c1,-44.7% (active)
16,NS(=O)(=O)c1ccc(N=Nc2c(O)n(CC(=O)Nc3ccccc3Br)c3ccccc23)cc1,76.6% (inactive)
17,Cc1cc(C)nc(/N=C(\N)Nc2ccc(S(=O)(=O)Nc3nc(C)cc(C)n3)cc2)n1,94.7% (inactive)
18,O=C(c1ccc(O)cc1)C1[C@H](c2ccc(Cl)cc2)[C@@H](c2ccccc2)NC12C(=O)Nc1ccc(Br)cc12 (stereo not given in full),-33.9% (active)
19,CC12CC[C@@H]3[C@]4(C)COC(c5cn[nH]c5-c5ccc(Br)cc5)O[C@@H]4CC[C@@]3(C)[C@@H]1CC(C1=CCOC1=O)O2 (stereo not given in full),27.2% (inactive)
20,COc1cc2cc(C(=O)N3C[C@@H](CCl)c4c3cc(OC(=O)N(CCC(=O)N3CCN(C)CC3)[C@H]3CCSSC3)c3ccccc43)[nH]c2c(OC)c1OC,-34.5% (active)
